Here are results for seven sequences from the supplement of paper PMC6555819.

Holding throughout (assay): PBM binding z-score (relative to random genomic background probes); higher = stronger binding; sequences stand for … in GC…GCGATTGACAGCGTAGAATGAAGG
The test system of experiment [1] is FXR:RXRa (NR concentration 270 nM, RXRa partner concentration 90 nM). The method in brief: (§1)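 For binding z-scores, the reference was random background probes on custom Agilent 4×180K protein-binding microarrays. These arrays were incubated 1 h with ligand-free nuclear receptor dimers in PBS pH 7.4, 2% milk, 0.02% Triton X-100, 1 mM DTT, 0.2 mg/mL BSA and 0.4 mg/ml salmon testes DNA. Fluorescence was scanned after antibody detection of each partner (one per run) and regression-normalized.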

For experiment [2], the system named is LXRa homodimer (NR concentration 270 nM). The method in brief:
as §1

In experiment [3] the test system is LXRb homodimer (NR concentration 270 nM). The method in brief: as §1
Experiment [4] relates to PPARa:RXRa (NR concentration 270 nM, RXRa partner concentration 90 nM). The method in brief:
as §1

Experiment [5] deals with PPARg:RXRa (NR concentration 180 nM, RXRa partner concentration 90 nM). The method in brief:
as §1

Experiment [6] has as its system PPARg:RXRa 270nM:90nM, anti-RXR (NR concentration 270 nM, RXRa partner concentration 90 nM). The method in brief:
as §1

For experiment [7], the system named is PPARg:RXRa 30nM:10nM, anti-RXR (NR concentration 30 nM, RXRa partner concentration 10 nM). The method in brief:
as §1

In experiment [8] the test system is PPARg:RXRa 90nM:30nM, anti-RXR (NR concentration 90 nM, RXRa partner concentration 30 nM). The method in brief: as §1
Experiment [9] concerns PPARg:RXRa DBDmut IVT, anti-RXR (DBD mutation: RXRa K156A/R161A, NR concentration 270 nM, RXRa partner concentration 90 nM). The method in brief:
as §1

Experiment [10] concerns PPARg:RXRa IVT, anti-PPARg (NR concentration 270 nM, RXRa partner concentration 90 nM). The method in brief: as §1
Experiment [11] has as its system PPARg DBDmut:RXRa IVT, anti-PPARg (DBD mutation: PPARg1 K132A/R137A, NR concentration 270 nM, RXRa partner concentration 90 nM). The method in brief:
as §1

The subject of experiment [12] is PPARg DBDmut IVT, anti-PPARg (DBD mutation: PPARg1 K132A/R137A, NR concentration 270 nM). The method in brief:
as §1

Experiment [13] relates to PPARg homodimer (NR concentration 180 nM). The method in brief: as §1
In experiment [14] the test system is PXR:RXRa (NR concentration 270 nM, RXRa partner concentration 90 nM). The method in brief: as §1
In experiment [15] the test system is PXR homodimer (NR concentration 270 nM). The method in brief: as §1
The test system of experiment [16] is RARa:RXR (NR concentration 270 nM, RXRa partner concentration 90 nM). The method in brief:
as §1

The test system of experiment [17] is RARa homodimer (NR concentration 270 nM). The method in brief: as §1
In experiment [18] the test system is RARb:RXRa (NR concentration 270 nM, RXRa partner concentration 90 nM). The method in brief: as §1
The test system of experiment [19] is RARb homodimer (NR concentration 270 nM). The method in brief: as §1

As for CAAACTAGGTCACTAAAGGTCAAAGTCGAATGAC, the PBM binding z-score was determined as 7.13 in experiment [1]; 10.4 in experiment [2]; 4.07 in experiment [3]; 6.51 in [4]; 10.1 in experiment [5]; 8.33 in experiment [6]. For the same sequence, the PBM binding z-score in experiment [7] stood at 6.31; in experiment [8], 8.16; in experiment [9], 8.1; in [10] it was 8.98; in [11] it was 4.79; in [12], 2.9. Further, the PBM binding z-score was found to be 5.36 in [13]; 6.84 in experiment [14]; 2.87 in [15]; 7.45 in experiment [16]; 3.41 in experiment [17]; 5.53 in experiment [18]. The same sequence displayed a PBM binding z-score in [19] of 5.66.
Take CCTTACGGGTCACGAGGTTGTAGCACGACGAGCG: the PBM binding z-score was 6.87 in experiment [1]; 0.0323 in [2]; -0.413 in experiment [3]; 5.73 in experiment [4]; 6.48 in experiment [5]; 6.12 in experiment [6]. Moreover, the PBM binding z-score was 3.32 in experiment [7]; 5.08 in experiment [8]; 4 in [9]; 4.99 in [10]; 1.56 in [11]; -0.374 in experiment [12]. Further, the PBM binding z-score in [13] is 3.19; in experiment [14], 3.92; in experiment [15], -0.0862; in [16] it was 5.55; in experiment [17], 0.412; in experiment [18] it was 4.42. The PBM binding z-score in [19] was found to be 3.53.
In the case of TAGCCTAGGTCATTCAGGGGCCACTATAGAAAGC, the PBM binding z-score in experiment [1] is 4.76; in [2] it was 1.27; in [3] it was 1.1; in [4], 3.95; in experiment [5], 2.63; in experiment [6], 2.83. Also, the PBM binding z-score in experiment [7] is 0.439; in [8] it was 2.09; in experiment [9] it was 2.08; in experiment [10], 3.19; in experiment [11], 0.203; in experiment [12] it was -0.136. Further, the PBM binding z-score was 2.11 in experiment [13]; 3.08 in experiment [14]; -0.109 in [15]; 4.13 in [16]; 0.262 in experiment [17]; 4.11 in experiment [18]. For the same sequence, in [19], the PBM binding z-score is 3.28.
Consider TCTTGTAGATCAACAGGAGGTTAATAAAGATCGA, for which the PBM binding z-score was 0.0439 in [1]; -0.0218 in [2]; -0.135 in experiment [3]; 1.23 in [4]; 0.6 in experiment [5]; 1.68 in [6]. The PBM binding z-score in experiment [7] turned out to be 2.71; in [8] it was 2.08; in experiment [9], 1.38; in experiment [10], 0.851; in experiment [11] it was 0.688; in [12], 0.752. Further, the PBM binding z-score is 0.0813 in experiment [13]; 0.776 in experiment [14]; -0.162 in experiment [15]; 1.23 in experiment [16]; 0.176 in experiment [17]; 0.533 in experiment [18]. This sequence came in with a PBM binding z-score in experiment [19] of 0.497.
With CCTACTGGTCCAAGGTCATTGATCAGTCAAAGCA, the PBM binding z-score in experiment [1] came out at 3.53; in experiment [2], 2.3; in experiment [3] it was 0.894; in experiment [4] it was 3.59; in experiment [5], 1.77; in experiment [6], 3.04. For the same sequence, the PBM binding z-score in [7] is 0.847; in [8], 2.12; in experiment [9], 0.394; in [10], 1.68; in experiment [11] it was -0.223; in experiment [12], -0.605. The PBM binding z-score in experiment [13] stood at 3.61; in [14], 4.18; in experiment [15] it was 2.61; in experiment [16], 4.13; in [17] it was 1.23; in experiment [18], 3.33. Moreover, the PBM binding z-score in experiment [19] was 3.76.
For the sequence TTGCCTAGGTCATTGGGCCAGTATAGTACGCATC, the PBM binding z-score was determined as 4.6 in [1]; 0.781 in [2]; 0.088 in experiment [3]; 3.86 in [4]; 3.36 in experiment [5]; 3.63 in experiment [6]. The PBM binding z-score in experiment [7] is 1; in experiment [8] it was 2.47; in experiment [9], 2.65; in [10] it was 3.83; in experiment [11], 0.969; in experiment [12], -0.224. In addition, the PBM binding z-score in [13] is 0.621; in experiment [14] it was 1.67; in [15], -0.193; in [16], 2.13; in [17], -0.65; in experiment [18] it was 3.79. The PBM binding z-score in [19] turned out to be 2.92.
Take CCTTACGGGTCACTCCAGGTCATAGCATCGGAGT: the PBM binding z-score came to 5.36 in experiment [1]; 7.03 in experiment [2]; 0.548 in experiment [3]; 4.38 in experiment [5]; 4.54 in experiment [6]; 1.86 in experiment [7]. For the same sequence, the PBM binding z-score in experiment [8] is 3.2; in experiment [9], 2.73; in [10], 4.39; in experiment [11] it was -0.278; in [12] it was -0.144; in [13], 2.14. Besides, the PBM binding z-score came to 6.17 in [14]; 1.15 in [15]; 4.49 in experiment [16]; 0.835 in [17]; 4.25 in [18]; 4.42 in experiment [19].
